# Laboratory results reported in publication PMC7862700, “An all-to-all approach to the identification of sequence-specific readers for epigenetic DNA modifications on cytosine”.
# Key:
# Test in all cases: DAPPL (digital affinity profiling via proximity ligation, sequencing); 10 mM Tris-HCl pH 7.5, 50 mM NaCl, 1 mM DTT, 4% glycerol, room temperature, 30 min; GST-TFs on glutathione beads, 16-mer random dsDNA library, 0.1% formaldehyde crosslink after washing; high values mean tight binding
# [1] = molecular target: T1, FEV (Homo sapiens, UniProt Q99581 1-238); details: protein: recombinant; tags: N-terminal GST; dsDNA, one strand shown
# T1 sequence: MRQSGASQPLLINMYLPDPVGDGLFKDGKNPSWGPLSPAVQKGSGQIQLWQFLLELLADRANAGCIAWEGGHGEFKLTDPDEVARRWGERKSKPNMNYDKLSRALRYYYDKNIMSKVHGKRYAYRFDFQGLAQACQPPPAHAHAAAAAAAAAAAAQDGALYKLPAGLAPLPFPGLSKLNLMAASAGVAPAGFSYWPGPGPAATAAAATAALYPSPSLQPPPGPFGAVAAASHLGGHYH
# Procedure, shortened: (§1)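 Sequencing on an Illumina NextSeq500 followed washing, crosslinking with 0.1% formaldehyde, proximity ligation (BsaI/T4 ligase, 1 h, 37 °C) and PCR amplification of pools that had been incubated for 30 min at room temperature with 200 nmole of a random double-stranded 16-mer DNA library in Tris/NaCl/DTT/glycerol buffer. Each pool held DNA-barcoded human transcription factors, expressed in yeast as GST fusions and captured on glutathione beads, plus a tag-only sample. Binding signal is a hexamer's read frequency for a factor divided by its frequency in the tag-only sample.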
# [2] = molecular target: ETV5 (Homo sapiens, UniProt P41161 1-510); details: protein: recombinant; tags: N-terminal GST; dsDNA, one strand shown
# ETV5, sequence (P41161 whole entry): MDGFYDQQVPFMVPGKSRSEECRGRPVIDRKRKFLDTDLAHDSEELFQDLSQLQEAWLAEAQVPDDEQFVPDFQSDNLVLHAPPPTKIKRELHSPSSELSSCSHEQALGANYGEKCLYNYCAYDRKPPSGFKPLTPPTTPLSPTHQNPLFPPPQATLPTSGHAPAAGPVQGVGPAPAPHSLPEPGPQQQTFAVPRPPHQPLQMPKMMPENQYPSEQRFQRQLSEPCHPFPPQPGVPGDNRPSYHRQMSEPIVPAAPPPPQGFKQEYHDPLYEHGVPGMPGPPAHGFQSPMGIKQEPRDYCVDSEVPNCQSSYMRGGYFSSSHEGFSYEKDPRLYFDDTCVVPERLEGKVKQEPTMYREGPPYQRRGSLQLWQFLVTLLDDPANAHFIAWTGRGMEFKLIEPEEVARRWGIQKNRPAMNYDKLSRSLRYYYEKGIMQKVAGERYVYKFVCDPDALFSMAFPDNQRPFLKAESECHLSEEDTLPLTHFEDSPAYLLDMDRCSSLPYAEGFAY
# Procedure, shortened: as §1
# [3] = molecular target: HSF1 (Homo sapiens, UniProt Q00613 1-529); details: protein: recombinant; tags: N-terminal GST; chain copies: 3; dsDNA, one strand shown
# HSF1, sequence (Q00613 whole entry): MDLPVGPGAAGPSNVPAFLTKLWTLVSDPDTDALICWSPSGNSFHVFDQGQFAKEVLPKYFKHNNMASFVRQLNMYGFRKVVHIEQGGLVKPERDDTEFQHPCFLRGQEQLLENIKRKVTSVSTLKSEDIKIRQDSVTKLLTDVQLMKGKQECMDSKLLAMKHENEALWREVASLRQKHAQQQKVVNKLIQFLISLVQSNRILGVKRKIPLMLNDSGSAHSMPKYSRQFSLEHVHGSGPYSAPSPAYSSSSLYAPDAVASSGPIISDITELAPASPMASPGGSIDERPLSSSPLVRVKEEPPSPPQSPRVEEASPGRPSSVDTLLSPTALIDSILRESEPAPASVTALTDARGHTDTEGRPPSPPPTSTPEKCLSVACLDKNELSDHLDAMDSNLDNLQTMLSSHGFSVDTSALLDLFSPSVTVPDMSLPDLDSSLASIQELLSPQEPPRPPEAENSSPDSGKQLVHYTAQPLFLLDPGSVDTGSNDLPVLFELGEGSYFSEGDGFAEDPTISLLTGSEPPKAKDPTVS
# Procedure, shortened: as §1
# [4] = molecular target: T2, SPIC (Homo sapiens, UniProt Q8N5J4 1-248); details: protein: recombinant; tags: N-terminal GST; dsDNA, one strand shown
# T2 sequence: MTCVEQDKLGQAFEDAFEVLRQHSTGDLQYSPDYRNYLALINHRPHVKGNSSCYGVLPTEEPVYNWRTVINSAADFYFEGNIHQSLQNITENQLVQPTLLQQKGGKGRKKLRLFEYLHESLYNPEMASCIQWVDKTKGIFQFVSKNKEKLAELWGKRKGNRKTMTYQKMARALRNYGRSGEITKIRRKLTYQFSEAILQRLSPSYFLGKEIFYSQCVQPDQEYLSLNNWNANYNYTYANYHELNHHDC
# Procedure, shortened: as §1
# [5] = molecular target: ELF4 (Homo sapiens, UniProt Q99607 1-663); details: protein: recombinant; tags: N-terminal GST; dsDNA, one strand shown
# ELF4, sequence (Q99607 whole entry): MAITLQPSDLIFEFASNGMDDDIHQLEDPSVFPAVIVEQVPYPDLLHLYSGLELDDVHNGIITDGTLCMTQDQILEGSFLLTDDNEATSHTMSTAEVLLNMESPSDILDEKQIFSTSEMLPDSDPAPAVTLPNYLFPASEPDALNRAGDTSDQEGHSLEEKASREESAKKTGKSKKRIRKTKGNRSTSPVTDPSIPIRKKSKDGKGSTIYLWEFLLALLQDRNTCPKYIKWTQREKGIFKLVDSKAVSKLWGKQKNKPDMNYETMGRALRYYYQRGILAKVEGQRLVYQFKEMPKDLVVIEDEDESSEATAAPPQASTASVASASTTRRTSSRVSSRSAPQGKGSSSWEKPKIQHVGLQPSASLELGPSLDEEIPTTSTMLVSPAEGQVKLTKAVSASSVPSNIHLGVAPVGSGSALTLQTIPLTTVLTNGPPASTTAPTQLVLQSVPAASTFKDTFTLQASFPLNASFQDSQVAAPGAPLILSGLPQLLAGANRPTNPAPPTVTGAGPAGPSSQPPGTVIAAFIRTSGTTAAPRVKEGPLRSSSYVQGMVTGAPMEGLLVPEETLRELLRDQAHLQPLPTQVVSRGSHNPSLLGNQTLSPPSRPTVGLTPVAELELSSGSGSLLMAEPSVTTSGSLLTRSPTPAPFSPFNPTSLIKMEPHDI
# Procedure, shortened: as §1
# [6] = molecular target: T3, ELK4 (Homo sapiens, UniProt P28324-2 1-405); details: protein: recombinant; tags: N-terminal GST; dsDNA, one strand shown
# T3 sequence: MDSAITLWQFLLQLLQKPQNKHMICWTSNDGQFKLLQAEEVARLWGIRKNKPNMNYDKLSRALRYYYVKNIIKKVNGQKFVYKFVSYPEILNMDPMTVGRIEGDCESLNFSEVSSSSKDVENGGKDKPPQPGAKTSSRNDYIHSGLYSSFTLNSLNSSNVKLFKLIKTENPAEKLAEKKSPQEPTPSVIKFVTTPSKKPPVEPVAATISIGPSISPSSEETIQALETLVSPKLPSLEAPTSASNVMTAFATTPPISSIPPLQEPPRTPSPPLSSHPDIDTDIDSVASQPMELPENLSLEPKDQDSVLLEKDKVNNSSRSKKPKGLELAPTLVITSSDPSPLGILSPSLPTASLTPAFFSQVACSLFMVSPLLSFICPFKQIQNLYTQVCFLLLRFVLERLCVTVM
# Procedure, shortened: as §1
# [7] = molecular target: T4, ETV2 (Homo sapiens, UniProt O00321 1-342); details: protein: recombinant; tags: N-terminal GST; dsDNA, one strand shown
# T4 sequence: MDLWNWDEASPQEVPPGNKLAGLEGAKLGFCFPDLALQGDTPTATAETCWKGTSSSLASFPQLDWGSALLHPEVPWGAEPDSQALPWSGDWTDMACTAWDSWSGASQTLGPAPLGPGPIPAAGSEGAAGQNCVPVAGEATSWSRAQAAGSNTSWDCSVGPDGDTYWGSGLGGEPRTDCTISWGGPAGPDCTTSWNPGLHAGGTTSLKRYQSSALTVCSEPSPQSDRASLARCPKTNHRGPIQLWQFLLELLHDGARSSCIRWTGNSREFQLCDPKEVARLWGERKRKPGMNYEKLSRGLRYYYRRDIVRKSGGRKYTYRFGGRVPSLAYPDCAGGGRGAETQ
# Procedure, shortened: as §1
# [8] = molecular target: T5, ELF3 (Homo sapiens, UniProt P78545 1-371); details: protein: recombinant; tags: N-terminal GST; dsDNA, one strand shown
# T5 sequence: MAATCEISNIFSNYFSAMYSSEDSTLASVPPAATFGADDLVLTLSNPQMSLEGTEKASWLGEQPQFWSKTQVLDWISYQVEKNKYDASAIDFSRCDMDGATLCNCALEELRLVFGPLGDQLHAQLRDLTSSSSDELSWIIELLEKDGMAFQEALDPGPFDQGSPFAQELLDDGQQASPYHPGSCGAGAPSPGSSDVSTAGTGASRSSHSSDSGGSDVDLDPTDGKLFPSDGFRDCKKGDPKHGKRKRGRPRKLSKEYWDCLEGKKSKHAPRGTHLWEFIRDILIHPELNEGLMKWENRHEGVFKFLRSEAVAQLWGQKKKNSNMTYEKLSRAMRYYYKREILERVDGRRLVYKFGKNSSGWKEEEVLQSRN
# Procedure, shortened: as §1
# [9] = molecular target: CRX (Homo sapiens, UniProt O43186 1-299); details: protein: recombinant; tags: N-terminal GST; dsDNA, one strand shown
# CRX, sequence (O43186 whole entry): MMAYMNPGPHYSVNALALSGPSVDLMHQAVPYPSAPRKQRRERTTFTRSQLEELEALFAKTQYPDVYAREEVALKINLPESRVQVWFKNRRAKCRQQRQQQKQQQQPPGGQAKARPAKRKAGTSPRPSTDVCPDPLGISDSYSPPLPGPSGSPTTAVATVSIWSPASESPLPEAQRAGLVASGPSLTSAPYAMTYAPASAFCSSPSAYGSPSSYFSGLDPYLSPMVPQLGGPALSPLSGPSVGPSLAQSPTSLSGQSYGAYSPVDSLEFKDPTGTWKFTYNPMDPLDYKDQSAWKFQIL
# Procedure, shortened: as §1
# [10] = molecular target: ETV1 (Homo sapiens, UniProt P50549 1-477); details: protein: recombinant; tags: N-terminal GST; dsDNA, one strand shown
# ETV1, sequence (P50549 whole entry): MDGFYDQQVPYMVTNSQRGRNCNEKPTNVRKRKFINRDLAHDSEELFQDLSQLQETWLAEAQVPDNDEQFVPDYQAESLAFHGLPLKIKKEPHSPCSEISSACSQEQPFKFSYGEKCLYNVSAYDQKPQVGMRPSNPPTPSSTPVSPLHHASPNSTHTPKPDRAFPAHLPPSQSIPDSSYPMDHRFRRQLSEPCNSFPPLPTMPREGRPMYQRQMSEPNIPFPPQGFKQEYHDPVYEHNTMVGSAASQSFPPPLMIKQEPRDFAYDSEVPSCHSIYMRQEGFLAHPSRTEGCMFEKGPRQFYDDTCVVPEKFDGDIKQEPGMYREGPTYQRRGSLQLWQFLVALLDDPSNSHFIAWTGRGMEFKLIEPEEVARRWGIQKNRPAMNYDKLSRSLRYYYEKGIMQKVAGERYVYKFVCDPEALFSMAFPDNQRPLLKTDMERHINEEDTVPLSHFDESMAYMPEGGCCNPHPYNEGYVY
# Procedure, shortened: as §1
# [11] = molecular target: T6, ERF (Homo sapiens, UniProt P50548 1-548); details: protein: recombinant; tags: N-terminal GST; dsDNA, one strand shown
# T6 sequence: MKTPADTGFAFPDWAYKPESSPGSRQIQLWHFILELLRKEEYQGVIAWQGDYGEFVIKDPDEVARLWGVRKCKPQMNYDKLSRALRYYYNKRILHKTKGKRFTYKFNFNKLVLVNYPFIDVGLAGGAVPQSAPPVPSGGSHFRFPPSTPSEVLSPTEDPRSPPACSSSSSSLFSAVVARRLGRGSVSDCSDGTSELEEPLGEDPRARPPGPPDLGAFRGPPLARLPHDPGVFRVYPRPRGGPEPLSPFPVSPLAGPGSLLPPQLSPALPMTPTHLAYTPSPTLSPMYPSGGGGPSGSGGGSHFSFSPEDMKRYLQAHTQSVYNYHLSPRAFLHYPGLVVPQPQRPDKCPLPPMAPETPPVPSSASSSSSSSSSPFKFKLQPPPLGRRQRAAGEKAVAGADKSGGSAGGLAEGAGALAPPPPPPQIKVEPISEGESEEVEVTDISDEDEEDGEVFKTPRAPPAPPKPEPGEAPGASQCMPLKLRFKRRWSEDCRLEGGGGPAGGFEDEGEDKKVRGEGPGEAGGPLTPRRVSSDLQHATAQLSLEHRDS
# Procedure, shortened: as §1
# [12] = molecular target: T7, ETV3L (Homo sapiens, UniProt Q6ZN32 1-361); details: protein: recombinant; tags: N-terminal GST; dsDNA, one strand shown
# T7 sequence: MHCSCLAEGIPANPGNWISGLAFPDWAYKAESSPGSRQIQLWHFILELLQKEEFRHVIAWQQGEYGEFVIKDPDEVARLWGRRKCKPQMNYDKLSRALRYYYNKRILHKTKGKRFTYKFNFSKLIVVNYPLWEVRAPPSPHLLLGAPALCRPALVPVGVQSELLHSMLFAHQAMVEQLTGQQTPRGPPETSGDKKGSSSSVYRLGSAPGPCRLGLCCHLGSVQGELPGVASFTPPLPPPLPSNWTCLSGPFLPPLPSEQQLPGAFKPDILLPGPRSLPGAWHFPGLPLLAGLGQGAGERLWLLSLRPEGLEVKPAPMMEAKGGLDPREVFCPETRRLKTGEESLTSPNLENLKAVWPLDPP
# Procedure, shortened: as §1
# [13] = molecular target: T8, ETS2 (Homo sapiens, UniProt P15036 1-469); details: protein: recombinant; tags: N-terminal GST; dsDNA, one strand shown
# T8 sequence: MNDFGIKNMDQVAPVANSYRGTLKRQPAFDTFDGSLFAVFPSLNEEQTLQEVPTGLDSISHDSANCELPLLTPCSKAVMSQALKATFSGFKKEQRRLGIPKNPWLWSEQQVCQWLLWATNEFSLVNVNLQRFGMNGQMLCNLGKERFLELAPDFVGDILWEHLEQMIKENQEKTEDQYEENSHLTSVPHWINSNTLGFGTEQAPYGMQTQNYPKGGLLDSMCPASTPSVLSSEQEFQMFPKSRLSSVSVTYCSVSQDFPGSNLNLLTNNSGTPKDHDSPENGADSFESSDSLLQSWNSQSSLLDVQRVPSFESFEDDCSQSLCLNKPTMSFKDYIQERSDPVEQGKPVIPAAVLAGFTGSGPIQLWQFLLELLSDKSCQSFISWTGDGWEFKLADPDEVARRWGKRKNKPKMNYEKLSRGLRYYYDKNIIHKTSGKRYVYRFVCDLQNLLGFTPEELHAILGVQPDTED
# Procedure, shortened: as §1
# [14] = molecular target: T9, SPDEF (Homo sapiens, UniProt O95238 1-335); details: protein: recombinant; tags: N-terminal GST; dsDNA, one strand shown
# T9 sequence: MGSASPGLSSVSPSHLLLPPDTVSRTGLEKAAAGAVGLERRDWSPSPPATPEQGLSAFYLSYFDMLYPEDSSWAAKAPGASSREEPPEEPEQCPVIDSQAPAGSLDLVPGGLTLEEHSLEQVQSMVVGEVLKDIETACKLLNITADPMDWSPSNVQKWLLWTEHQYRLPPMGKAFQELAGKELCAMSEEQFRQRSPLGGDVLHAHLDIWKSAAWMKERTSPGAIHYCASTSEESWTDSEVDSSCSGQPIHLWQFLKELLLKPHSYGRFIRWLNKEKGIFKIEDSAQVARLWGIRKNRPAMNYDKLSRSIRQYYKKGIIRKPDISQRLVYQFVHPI
# Procedure, shortened: as §1
# [15] = molecular target: T10, ETV7 (Homo sapiens, UniProt Q9Y603 1-341); details: protein: recombinant; tags: N-terminal GST; dsDNA, one strand shown
# T10 sequence: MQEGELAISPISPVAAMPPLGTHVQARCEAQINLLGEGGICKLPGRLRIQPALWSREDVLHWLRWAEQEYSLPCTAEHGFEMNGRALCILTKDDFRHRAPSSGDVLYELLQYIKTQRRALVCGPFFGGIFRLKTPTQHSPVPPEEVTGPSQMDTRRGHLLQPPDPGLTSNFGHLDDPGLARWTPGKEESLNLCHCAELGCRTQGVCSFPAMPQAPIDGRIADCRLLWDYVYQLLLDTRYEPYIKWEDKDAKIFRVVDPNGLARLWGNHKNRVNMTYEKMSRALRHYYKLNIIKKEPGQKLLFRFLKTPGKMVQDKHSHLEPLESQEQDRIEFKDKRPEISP
# Procedure, shortened: as §1
# [16] = molecular target: T11, ELF5 (Homo sapiens, UniProt Q9UKW6-2 1-255); details: protein: recombinant; tags: N-terminal GST; dsDNA, one strand shown
# T11 sequence: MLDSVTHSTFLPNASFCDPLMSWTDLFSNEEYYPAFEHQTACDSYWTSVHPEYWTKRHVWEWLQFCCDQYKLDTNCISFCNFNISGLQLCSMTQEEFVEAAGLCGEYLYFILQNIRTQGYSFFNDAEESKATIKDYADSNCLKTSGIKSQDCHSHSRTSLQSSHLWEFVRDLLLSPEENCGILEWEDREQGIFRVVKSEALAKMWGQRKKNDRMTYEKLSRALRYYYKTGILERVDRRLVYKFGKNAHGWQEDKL
# Procedure, shortened: as §1
# [17] = molecular target: T12, ETV3 (Homo sapiens, UniProt P41162-2 1-143); details: protein: recombinant; tags: N-terminal GST; dsDNA, one strand shown
# T12 sequence: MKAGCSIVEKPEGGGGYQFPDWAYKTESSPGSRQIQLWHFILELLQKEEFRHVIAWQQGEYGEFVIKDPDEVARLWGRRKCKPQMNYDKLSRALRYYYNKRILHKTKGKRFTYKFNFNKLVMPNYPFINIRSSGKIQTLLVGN
# Procedure, shortened: as §1
# [18] = molecular target: ETV6 (Homo sapiens, UniProt P41212 1-452); details: protein: recombinant; tags: N-terminal GST; dsDNA, one strand shown
# ETV6, sequence (P41212 whole entry): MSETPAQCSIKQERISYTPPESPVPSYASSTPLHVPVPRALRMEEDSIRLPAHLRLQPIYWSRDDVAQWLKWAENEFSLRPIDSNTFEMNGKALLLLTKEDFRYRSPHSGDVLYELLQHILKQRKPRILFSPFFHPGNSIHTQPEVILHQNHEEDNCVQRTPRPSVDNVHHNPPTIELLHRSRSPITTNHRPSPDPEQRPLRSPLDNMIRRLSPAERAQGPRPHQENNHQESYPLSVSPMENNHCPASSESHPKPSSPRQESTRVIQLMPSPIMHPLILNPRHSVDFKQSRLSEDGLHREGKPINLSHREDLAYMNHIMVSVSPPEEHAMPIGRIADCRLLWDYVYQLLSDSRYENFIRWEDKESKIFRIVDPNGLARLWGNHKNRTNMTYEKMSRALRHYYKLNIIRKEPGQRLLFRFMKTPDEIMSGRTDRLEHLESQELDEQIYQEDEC
# Procedure, shortened: as §1
sequence,measurement,setting,value
ATTTGG,binding signal,[1],"1.4 fold enrichment (6-mer frequency, TF over GST control)"
same,binding signal,[2],"1.36 fold enrichment (6-mer frequency, TF over GST control)"
same,binding signal,[3],"1.5 fold enrichment (6-mer frequency, TF over GST control)"
same,binding signal,[4],"1.34 fold enrichment (6-mer frequency, TF over GST control)"
same,binding signal,[5],"1.26 fold enrichment (6-mer frequency, TF over GST control)"
same,binding signal,[6],"1.43 fold enrichment (6-mer frequency, TF over GST control)"
same,binding signal,[7],"1.37 fold enrichment (6-mer frequency, TF over GST control)"
same,binding signal,[8],"1.44 fold enrichment (6-mer frequency, TF over GST control)"
same,binding signal,[9],"1.73 fold enrichment (6-mer frequency, TF over GST control)"
same,binding signal,[10],"1.36 fold enrichment (6-mer frequency, TF over GST control)"
same,binding signal,[11],"1.54 fold enrichment (6-mer frequency, TF over GST control)"
same,binding signal,[12],"1.46 fold enrichment (6-mer frequency, TF over GST control)"
same,binding signal,[13],"1.38 fold enrichment (6-mer frequency, TF over GST control)"
same,binding signal,[14],"1.34 fold enrichment (6-mer frequency, TF over GST control)"
same,binding signal,[15],"1.41 fold enrichment (6-mer frequency, TF over GST control)"
same,binding signal,[16],"1.37 fold enrichment (6-mer frequency, TF over GST control)"
same,binding signal,[17],"1.35 fold enrichment (6-mer frequency, TF over GST control)"
same,binding signal,[18],"1.45 fold enrichment (6-mer frequency, TF over GST control)"
